Results: PubChem BioAssay AID504757 (Sanford-Burnham Center for Chemical Genomics, 2011)
Some of the results follow. Active and inactive are the calls of the source. Cut-off read from the data, not from the text of the source: active = inhibition above about 39%; inactive = the rest.

Biological target: Cysteine protease ATG4B (Homo sapiens) (UniProt Q9Y4P1)
Experiment: ATG4B protease inhibitors, retest, confirmation, biochemical, fluorescence, single concentration (AID 504757)
Conditions: ATG4B protease fluorescent substrate cleavage assay; at 8.33 µM; active compounds read high

Cysteine protease ATG4B (Homo sapiens), sequence (Q9Y4P1 whole entry, looked up): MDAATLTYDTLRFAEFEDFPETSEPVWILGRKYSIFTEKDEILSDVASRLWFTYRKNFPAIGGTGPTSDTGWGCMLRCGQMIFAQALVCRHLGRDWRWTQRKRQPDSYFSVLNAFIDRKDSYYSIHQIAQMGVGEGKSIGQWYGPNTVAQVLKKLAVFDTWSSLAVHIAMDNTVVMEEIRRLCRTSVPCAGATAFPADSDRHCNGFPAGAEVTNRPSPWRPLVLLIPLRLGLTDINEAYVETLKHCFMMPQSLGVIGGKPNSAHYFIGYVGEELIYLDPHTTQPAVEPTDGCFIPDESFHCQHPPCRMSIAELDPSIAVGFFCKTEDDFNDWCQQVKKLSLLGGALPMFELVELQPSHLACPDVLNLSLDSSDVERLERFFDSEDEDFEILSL

inhibition, active:
COc1ccc(/C=C2\CCc3ccccc3C2=O)c(OC)c1OC 90.7%
O=C(O)C(c1ccccc1)N1C(=O)/C(=C\c2ccc(-c3cccc(Cl)c3)o2)SC1=S (stereo unspecified) 38.8%
Clc1ccccc1CSc1nnc(-c2ccco2)c(-c2ccco2)n1 64.1%
Cc1ccc(CSc2nc(-c3ccccc3)c(C#N)c(=O)[nH]2)cc1 54.3%
CCc1ccc2c(c1)C(c1ccc([N+](=O)[O-])cc1)=NNC(c1ccccc1)=N2 51.2%
NC(=O)c1sc2nc3c(c(-c4ccccc4)c2c1N)CCC3 57.5%
FC(F)(F)Oc1ccc(NC(=S)NCc2ccccc2)cc1 71.7%
O=C1Nc2cc(Cl)c(Cl)cc2N(O)N1c1cc(Cl)cc(Cl)c1 64.3%
CCCOc1ccc2c3c(c(=O)oc2c1OCCC)CCC3 60.3%
CCOC(=O)c1c(-c2ccccc2)oc2cc(Br)c(O)c(C=O)c12 79%
CN(C)Cc1ccc(F)cc1Sc1cc(Cl)ccc1Cl 67.4%
O=C(O)CCn1cc(/C=C/C(=O)c2ccc(Cl)cc2)c(-c2cccc(Br)c2)n1 56.8%
COC(=O)N/N=C/c1cn(CCCOc2ccc(C)cc2)c2ccccc12 64.9%
CCOC(=O)C(C)Sc1nc2ccccc2c(=O)n1CC1CCCCC1 (stereo unspecified) 54.5%
CC(=O)Nc1ccc(C(=O)Nc2nc(-c3cc(C)n(Cc4ccccc4)c3C)cs2)cc1 62.7%
Cc1ccc(-n2c(SCC(=O)N/N=C/C=C/c3ccccc3[N+](=O)[O-])nc3ccccc3c2=O)cc1 46.6%
